The structures appear in SMILES notation. Several values for one entry are separate records, joined by “and”; a condition that tells them apart may be missing. Identical values can stand only once. This is part of a sample that, as a whole, favours compounds with a hit. Of some 83,000 tested, about 20% had one in any assay.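 96-well plates, one dose, 48 hours. Percent growth reported; active if below 10.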 Activity calls are given as the source filed them.

For 13 molecules, growth results are on record in PubChem BioAssay (NCI).

This assay relates to MDA-MB-468 breast. Description: NCI-60 one-dose screen, 48 h (100 = growth as untreated, 0 = no growth, -100 = all killed). To be noted: 10 µM unless noted.
On to `CCN(CC)CCCC(C)N(Cc1ccccc1)CC(O)c1ccc(Cl)cc1` (stereo not drawn), for which the growth is 91.2% (inactive) and 104% (inactive).
To `COc1ccc(C(C)=C(c2ccc(OCCN3CCCCCC3)cc2)c2ccc(OCCN3CCCCCC3)cc2)cc1` belongs -69.5% (active); to `Cc1cc2nc3c4cc(Cl)ccc4n(CCN(C)C)c3nc2cc1C`, -42.1% (active).
Under `COc1ccc(OC)c2c1[nH]c(=O)c1c3ccccc3cn21` stands -23.3% (active).
Regarding `C=C(C)[C@@H]1CC[C@]2(C=NCCCNCCCCNCCCN)CC[C@]3(C)[C@H](CC[C@@H]4[C@@]5(C)CCCNC(C)(C)[C@@H]5CC[C@]43C)[C@@H]12`, the growth was 98.5% (inactive).
To `Cc1ccc(S(=O)(=O)NC(=O)n2cc(-c3ccncc3)c(-c3ccc(Cl)c(O)c3)n2)cc1` belongs 101% (inactive).
Turning to `CN1CCN(CCCOc2cccc3nc(Nc4cc(Cl)cc(Cl)c4)ccc23)CC1`, the growth was -52.6% (active).
Under `COC1=CC(c2ccc[nH]2)=N/C1=C\c1[nH]c(C)c(C(=O)CCC(=O)Oc2ccc3c(c2)CCC2C3CC[C@]3(C)[C@@H](O)CC[C@@H]23)c1C` (stereo partly drawn) stands 39.4% (inactive); under `COc1ccc(C(=O)CSc2nc(-c3cc(OC)ccc3OC)cc(-c3ccc(Cl)cc3)c2C#N)cc1`, 25.8% (inactive); under `Cn1ccnc1C(=O)/C=C/c1ccc(C(=O)Nc2ccc(F)cc2)cc1`, 14.9% (inactive).
With `COc1ccc2nc3cc(Cl)ccc3c(N)c2c1`, the growth was -88.9% (active).
To `O=C(Cn1cc(CN2C(=O)c3ccccc3S2(=O)=O)nn1)Nc1cccc(Cl)c1` belongs 101% (inactive); to `Cc1ccccc1[P+](Cc1ccccc1)(c1ccccc1)c1ccccc1`, -14.4% (active).
